Reference: PubChem BioAssay
Activity calls are given as the source filed them.

What was measured:
Albumin (Bos taurus) = Albumin (Bos taurus) (UniProt P02769); assay: bovine serum albumin binders on microarray, profiling panel, artefact control for SMM control protein annotation, biochemical, small-molecule microarray, Alexa647 label, 635/667 nm fluorescence (AID 1118); details: BSA-A647 binding, fluorescence 635 nm, higher = more signal;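 also: score merges 667 nm emission intensity and signal-to-noise per printed compound spot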
Sequence of Albumin (Bos taurus) (P02769 whole entry, looked up): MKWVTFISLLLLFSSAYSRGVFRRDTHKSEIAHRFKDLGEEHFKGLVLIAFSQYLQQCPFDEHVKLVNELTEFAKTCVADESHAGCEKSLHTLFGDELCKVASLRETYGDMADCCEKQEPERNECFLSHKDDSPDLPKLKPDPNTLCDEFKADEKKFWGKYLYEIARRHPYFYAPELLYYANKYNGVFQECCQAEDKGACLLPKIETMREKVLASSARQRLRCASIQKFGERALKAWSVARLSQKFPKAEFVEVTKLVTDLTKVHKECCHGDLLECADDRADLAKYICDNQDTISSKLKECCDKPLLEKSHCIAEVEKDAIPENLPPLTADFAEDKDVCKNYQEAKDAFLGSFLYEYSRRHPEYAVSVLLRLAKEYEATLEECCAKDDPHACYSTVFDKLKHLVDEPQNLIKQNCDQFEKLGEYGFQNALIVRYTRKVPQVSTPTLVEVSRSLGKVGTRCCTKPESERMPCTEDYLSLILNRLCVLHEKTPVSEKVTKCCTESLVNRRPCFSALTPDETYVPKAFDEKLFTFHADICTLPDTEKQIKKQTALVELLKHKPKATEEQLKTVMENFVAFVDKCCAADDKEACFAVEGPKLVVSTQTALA

[1] = small-molecule microarray binders of probe aXIP, primary screen, biochemical, NeuroSMM set, 635/667 nm fluorescence (AID 1119); details: higher = more signal, called active from +8 up or from −8 down;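 also: probe is the protein aXip251-270 applied at 1 µg/mL to compound-printed slides; binding of probe to printed compounds measured as 667 nm fluorescence plus signal to noise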
[2] = small-molecule binders of probe aNOTCH3, primary screen, biochemical, small-molecule microarray, 635/667 nm fluorescence (AID 1120); details: higher = more signal;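 also: probe is a biotin-tagged antibody raised against NOTCH3 rather than NOTCH3 protein; score merges spot fluorescence near 667 nm with spot signal to noise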
[3] = small-molecule binders of probe aNOTCH2, primary screen, biochemical, small-molecule microarray, 635/667 nm fluorescence (AID 1121); details: higher = more signal;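 also: score merges feature fluorescence read at 667 nm with its signal to noise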
[4] = molecular target: Carbonic anhydrase 2 (Homo sapiens) (UniProt P00918); assay: CAII small-molecule binders, profiling panel, biochemical, small-molecule microarray, Alexa647-labelled CAII (AID 1122); details: CAII-A647 binding fluorescence, higher = more signal
[5] = COS7 lysate on small-molecule microarray, probe aHis, 635 nm (AID 1123); details: COS7 cell lysate, fluorescence, higher = more signal;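 also: z-score combines 667nm fluorescence intensity with signal-to-noise per printed compound spot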
[6] = compound binding in COS7 lysate, probe aLAP1, primary screen, cell lysate, small-molecule microarray (AID 1124); details: probe aLAP1, fluorescence, higher = more signal;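 also: lysate comes from COS7 cells expressing LAP1 and is applied at 0.3 µg/mL; score merges spot fluorescence near 667 nm with signal-to-noise over triplicate slides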
Sam68 (KHDRBS1) = assay: Sam68 small-molecule binders, primary screen, biochemical, small-molecule microarray, 635 nm fluorescence (AID 1125); details: small-molecule microarray binding, higher = more signal;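 also: score merges 667 nm channel intensity with signal to noise over triplicate slides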
[7] = test system: Chordin-like protein 2 (CHRDL2); assay: CHRDL2 small-molecule binders, primary screen, biochemical, small-molecule microarray, 635 nm fluorescence (AID 1126); details: small-molecule microarray binding, fluorescence 635 nm; higher = more signal;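 also: printed compound slides probed with Chrdl2 protein at 4 µg/mL for 1 h at 4 C; score merges 667 nm emission intensity with signal to noise over three replicate slides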
[8] = molecular target: Concanavalin-A (Canavalia ensiformis) (UniProt P02866); assay: ConA small-molecule binders, primary screen, artefact control for SMM control protein annotation, biochemical, small-molecule microarray, Alexa647 label, 635 nm (AID 1127); details: ConA-A647 binding fluorescence, higher = more signal;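 also: z combines 667 nm emission intensity with signal-to-noise across three replicate slides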
Sequence of Concanavalin-A (Canavalia ensiformis) (P02866 whole entry, looked up): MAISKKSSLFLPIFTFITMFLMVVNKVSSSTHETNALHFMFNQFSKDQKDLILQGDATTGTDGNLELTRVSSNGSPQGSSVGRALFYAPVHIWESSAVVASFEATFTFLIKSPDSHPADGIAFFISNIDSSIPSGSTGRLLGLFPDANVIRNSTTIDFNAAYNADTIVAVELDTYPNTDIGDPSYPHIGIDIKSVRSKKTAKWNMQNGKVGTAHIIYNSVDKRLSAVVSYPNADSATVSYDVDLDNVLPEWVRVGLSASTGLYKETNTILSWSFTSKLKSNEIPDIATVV

[9] = anti-His antibody binders, primary screen, artefact control for SMM control protein annotation, biochemical, small-molecule microarray, 635 nm fluorescence (AID 1128); details: anti-His Alexa647 antibody binding, higher = more signal;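 also: score merges feature fluorescence with signal-to-noise for each printed compound spot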
[10] = test system: Human papillomavirus type 1a E7 protein (residues 1-88); assay: HPV1a E7 small-molecule binders, primary screen, biochemical, small-molecule microarray, residues 1-88, 635 nm (AID 1129); details: small-molecule microarray binding, fluorescence 635 nm; higher = more signal
[11] = molecular target: Focal adhesion kinase 1 (Homo sapiens) (UniProt Q05397); assay: small-molecule microarray binders of FAK, primary screen, biochemical, 635/667 nm fluorescence, BSA, DTT (AID 1130); details: PTK2 binding, 635 nm fluorescence, higher = more signal;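 also: composite of spot emission at 667 nm and signal to noise over triplicate slides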
Sequence of Focal adhesion kinase 1 (Homo sapiens) (Q05397 whole entry, looked up): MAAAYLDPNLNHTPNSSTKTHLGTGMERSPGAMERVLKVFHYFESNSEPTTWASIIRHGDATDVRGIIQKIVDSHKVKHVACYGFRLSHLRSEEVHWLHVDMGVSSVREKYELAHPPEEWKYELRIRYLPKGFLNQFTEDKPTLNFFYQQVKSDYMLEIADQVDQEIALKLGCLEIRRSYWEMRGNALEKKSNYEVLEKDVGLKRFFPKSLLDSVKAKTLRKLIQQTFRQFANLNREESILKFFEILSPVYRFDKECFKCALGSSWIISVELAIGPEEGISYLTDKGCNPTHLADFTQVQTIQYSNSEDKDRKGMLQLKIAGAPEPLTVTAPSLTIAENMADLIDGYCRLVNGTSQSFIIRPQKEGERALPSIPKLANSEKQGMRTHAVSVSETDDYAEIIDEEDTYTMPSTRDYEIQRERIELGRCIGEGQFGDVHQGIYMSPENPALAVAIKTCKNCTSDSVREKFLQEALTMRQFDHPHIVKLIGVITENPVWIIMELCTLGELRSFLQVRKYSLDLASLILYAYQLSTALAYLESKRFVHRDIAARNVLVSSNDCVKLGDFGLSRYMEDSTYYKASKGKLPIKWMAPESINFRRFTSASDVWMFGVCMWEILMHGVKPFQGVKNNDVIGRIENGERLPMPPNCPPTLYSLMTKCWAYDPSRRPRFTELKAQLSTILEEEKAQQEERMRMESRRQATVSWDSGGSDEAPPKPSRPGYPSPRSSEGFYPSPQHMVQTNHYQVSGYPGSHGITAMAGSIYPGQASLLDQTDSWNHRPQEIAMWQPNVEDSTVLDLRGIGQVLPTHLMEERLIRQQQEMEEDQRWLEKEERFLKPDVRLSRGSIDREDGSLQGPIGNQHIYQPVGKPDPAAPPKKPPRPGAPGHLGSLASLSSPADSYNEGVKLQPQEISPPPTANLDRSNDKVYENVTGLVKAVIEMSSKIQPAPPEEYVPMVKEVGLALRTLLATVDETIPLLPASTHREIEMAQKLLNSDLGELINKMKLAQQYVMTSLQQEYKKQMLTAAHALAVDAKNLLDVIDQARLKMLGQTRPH

[12] = test system: Fibrinogen (Alexa647-labelled); assay: fibrinogen binders on compound microarrays, profiling panel, artefact control for SMM control-protein annotation, biochemical, small-molecule microarray, 635/667 nm fluorescence (AID 1131); details: fibrinogen-A647 binding fluorescence, higher = more signal;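 also: z-score merges 667 nm fluorescence with per-spot signal-to-noise over triplicate slides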
[13] = molecular target: Follistatin (Homo sapiens) (UniProt P19883); assay: follistatin binders on small-molecule microarrays, primary screen, biochemical, small-molecule microarray, 635/667 nm fluorescence (AID 1132); details: FST binding, 635 nm fluorescence, higher = more signal
Sequence of Follistatin (Homo sapiens) (P19883 whole entry, looked up): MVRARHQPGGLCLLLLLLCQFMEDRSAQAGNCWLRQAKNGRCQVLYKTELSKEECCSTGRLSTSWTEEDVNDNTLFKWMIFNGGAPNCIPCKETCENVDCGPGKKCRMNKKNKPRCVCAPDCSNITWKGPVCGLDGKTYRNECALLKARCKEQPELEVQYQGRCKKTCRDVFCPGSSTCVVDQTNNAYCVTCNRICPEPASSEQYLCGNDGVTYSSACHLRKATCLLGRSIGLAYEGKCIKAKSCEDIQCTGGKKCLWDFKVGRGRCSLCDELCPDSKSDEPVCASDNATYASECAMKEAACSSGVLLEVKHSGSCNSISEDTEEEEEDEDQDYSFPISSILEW

[14] = molecular target: Fibroblast growth factor 2 (Homo sapiens) (UniProt P09038); assay: FGF2 binders on small-molecule microarrays, primary screen, biochemical, small-molecule microarray, 635/667 nm fluorescence (AID 1133); details: small-molecule microarray binding, FGF2, fluorescence 635/667; higher = more signal
Sequence of Fibroblast growth factor 2 (Homo sapiens) (P09038 whole entry, looked up): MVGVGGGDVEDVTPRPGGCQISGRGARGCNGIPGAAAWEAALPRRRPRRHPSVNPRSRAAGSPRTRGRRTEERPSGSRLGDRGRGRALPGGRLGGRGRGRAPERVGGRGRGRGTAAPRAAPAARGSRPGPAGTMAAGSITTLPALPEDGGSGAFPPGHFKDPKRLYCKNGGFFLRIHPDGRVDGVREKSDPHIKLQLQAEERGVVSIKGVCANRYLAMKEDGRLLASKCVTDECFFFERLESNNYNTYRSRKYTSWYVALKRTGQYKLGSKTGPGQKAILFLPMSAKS

[15] = mitochondrial membrane potential change in A549 cells, profiling panel, cell-based, JC-1 fluorescence, basal, 24 h, 100 nL (AID 1138); details: higher = more signal;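 also: A549 lung adenocarcinoma cells under basal conditions with no added stimulus; test concentration not given here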
Lefty1 = Lefty1 binders on small-molecule microarrays, primary screen, biochemical, small-molecule microarray, 635/667 nm fluorescence (AID 1139); details: small-molecule microarray binding, fluorescence 635/667; higher = more signal
[16] = test system: wheat germ agglutinin (Triticum aestivum), Alexa647-labelled; assay: wheat germ agglutinin binders on compound microarrays, profiling panel, artefact control for SMM control-protein annotation, biochemical, small-molecule microarray, 635/667 nm fluorescence (AID 1140); details: WGA-A647 binding, 635 nm fluorescence, higher = more signal;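 also: score merges 667 nm feature emission with signal to noise over triplicate slides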
[17] = molecular target: Luciferin 4-monooxygenase (Photinus pyralis) (UniProt P08659); assay: firefly luciferase enzyme inhibitors, primary screen, biochemical, luminescence, purified enzyme, 2006 set (AID 1141); details: SteadyGlo luminescence, 30 min, higher = more signal, called active from +8 up or from −8 down;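 also: cell-free assay with purified firefly luciferase at 100 ng per well in PBS; test concentration not given here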
Sequence of Luciferin 4-monooxygenase (Photinus pyralis) (P08659 whole entry, looked up): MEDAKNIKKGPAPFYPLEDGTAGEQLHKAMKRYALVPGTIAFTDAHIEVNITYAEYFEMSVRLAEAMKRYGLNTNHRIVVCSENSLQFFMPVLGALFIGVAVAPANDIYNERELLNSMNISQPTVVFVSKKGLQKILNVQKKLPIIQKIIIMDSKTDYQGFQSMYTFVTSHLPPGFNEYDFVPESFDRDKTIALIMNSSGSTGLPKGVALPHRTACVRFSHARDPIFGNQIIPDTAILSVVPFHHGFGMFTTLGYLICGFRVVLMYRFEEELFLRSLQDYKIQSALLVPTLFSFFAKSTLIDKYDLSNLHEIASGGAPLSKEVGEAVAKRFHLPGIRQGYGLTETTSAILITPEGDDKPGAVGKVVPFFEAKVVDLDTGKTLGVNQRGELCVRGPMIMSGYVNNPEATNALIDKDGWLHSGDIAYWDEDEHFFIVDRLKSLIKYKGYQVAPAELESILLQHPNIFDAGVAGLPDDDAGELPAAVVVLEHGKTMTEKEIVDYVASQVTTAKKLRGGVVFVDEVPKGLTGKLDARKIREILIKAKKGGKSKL

| SMILES | composite z-score (Albumin (Bos taurus)) | composite Z-score [1] | composite z-score [2] | composite z-score [3] | composite z-score [4] | composite z-score [5] | composite z-score [6] | composite z-score (Sam68 (KHDRBS1)) | composite z-score [7] | composite z-score [8] | composite z-score [9] | composite z-score [10] | composite z-score [11] | composite z-score [12] | composite z-score [13] | composite z-score [14] | z-score [15] | composite z-score (Lefty1) | composite z-score [16] | z-score [17] |
| --- | --- | --- | --- | --- | --- | --- | --- | --- | --- | --- | --- | --- | --- | --- | --- | --- | --- | --- | --- | --- |
| COc1ccc([Si](C)(C)[C@H]2[C@H](CC(=O)N3Cc4ccccc4C[C@H]3CO)O[C@@]3(C(=O)N(Cc4cccc(N5CCOC5=O)c4)c4ccccc43)[C@@H]2C)cc1 | -0.89 | 0.55 (inactive) | -0.0077 | -0.104 | 0.574 | 0.784 | 0.0161 | 0.847 | 1.45 | 0.791 | 1.42 | 0.533 | 0.432 | -0.235 | 1.31 | 1.32 | 2 | 1.24 | 0.188 | -0.86 (inactive) |
| COc1ccc(CCNC(=O)[C@@]2(c3ccc([N+](=O)[O-])cc3)CC(=O)N(C(C)C)[C@@H]2c2ccc(CO)cc2)cc1 | 0.0638 | 0.265 (inactive) | -0.331 | -0.154 | 0.748 | 0.462 | 0.451 | -0.549 | -2.5 | -0.895 | -0.601 | -0.622 | -0.637 | -2.13 | -0.669 | -0.848 | 0.774 | -2.2 | -0.81 | -0.939 (inactive) |
| CC(=O)NCCCC[C@@H]1NC(=O)[C@@H]2C[C@H](C(=O)NCCCCCCN(C)C)[C@H](c3ccc(O)cc3)N2C1=O | -0.853 | 0.67 (inactive) | -0.0396 | 0.112 | 0.57 | 1.92 | -0.234 | 1.32 | 1.44 | 1.21 | 2.82 | 1.26 | 0.383 | 0.53 | 1.34 | 1.56 | 0.543 | 1.58 | 1.25 | -0.916 (inactive) |
| CCOC(=O)C[C@H]1[C@H](OC(=O)Cc2ccc3c(c2)OCO3)[C@@H](NC(=O)c2ccc3ccccc3c2)c2cc(OCCCO)ccc2N1C(=O)Cc1ccc(OC)cc1 | 0.897 | 0.563 (inactive) | 0.0284 | -0.0846 | 0.0553 | 1.54 | -0.333 | 0.952 | 0.472 | 0.684 | -0.708 | 0.836 | 0.211 | 0.561 | 0.413 | 0.441 | 0.751 | 0.55 | 0.353 | -0.953 (inactive) |
| NC(=O)[C@H]1[C@@H]2C(=O)O[C@@H](c3ccccc3)[C@@H](c3ccccc3)N2[C@@H](c2ccc(O)cc2)[C@]12C(=O)Nc1ccc(C#CCCO)cc12 | 0.0103 | 0.049 (inactive) | -0.125 | -0.0645 | 0.72 | -0.119 | 0.0482 | -1.09 | -0.92 | -1.78 | 2.14 | -1.66 | -0.574 | -1.74 | -0.458 | -0.581 | -1.14 | -0.997 | -1.4 | -0.0824 (inactive) |
